High-throughput results: PubChem BioAssay, several laboratories
In the library only some 0.5% were active in any assay of this set; here they are far more common.
phage Ecoli inh – E. coli growth loss with phage present. growth absorbance. inhibition, % at 11.9 µM. 360,000 tested, 0.26% active. AID 651602; in the data active = inhibition above about 11%
E coli growth-1 – blocks Escherichia coli growth; OD600 absorbance (test concentration not listed); OD600, 23 h; stronger effect = lower value; 330,000 tested, 0.21% active; AID 1053175;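 active = OD600 absorbance below the run mean of sample wells minus 3.6 SD, in any replicate, cut at about 0.56 in these data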
E coli growth-2 – counter-screen for AddAB inhibitors: E. coli growth inhibition | E. coli V3065 growth, OD600 absorbance, 18 h | inhibition, % at 11.9 µM | 330,000 tested, 0.27% active;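 active = inhibition above the campaign's mean inhibition across all tested compounds plus 3 SD, cut at about 9.9% in these data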;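 also: uninfected addAB+ strain grown without phage in ampicillin broth; 0% = DMSO wells and 100% = ciprofloxacin 0.95 µg/ml wells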
AddAB inh – less growth of phage-infected E. coli with AddAB; inhibition, % at 11.9 µM; 330,000 tested, 0.29% active; AID 435030; E. coli expressing H. pylori AddAB, absorbance growth; in the data active = inhibition above about 12%;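 also: 0% = vehicle wells of infected cells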
Tat transport – inhibitors of E. coli Tat protein transport | E. coli MC4100 TorA-mCherry Tat export, fluorescence | inhibition, % at 10 µM | 340,000 tested, 0.036% active | AID 488895;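 active = mean replicate inhibition at least 50% and at least half of replicates individually reaching 50%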;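 also: exported cargo escapes ClpAP degradation while cytoplasmic cargo is degraded and loses fluorescence; 0% = median of neutral control wells and 100% = median of NaSCN control wells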
AddAB conf – growth loss of T4-infected E. coli expressing H. pylori AddAB, confirmed; shares compounds with AddAB inh; E. coli V3065 expressing H. pylori AddAB, T4 phage, OD; T4 phage with gene 2 nonsense mutations; inhibition, % at 11.9 µM; 880 tested, 64% active;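 active = mean inhibition above a set limit taken from the earlier primary screen, cut at about 13% in these data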;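 also: higher means less bacterial growth since AddAB block lets phage replicate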
RecBCD counter – counter-screen: growth loss of RecBCD+ E. coli with mutant T4 phage | shares compounds with AddAB inh | E. coli V66 + mutant T4 phage, OD growth | inhibition, % at 11.9 µM | 880 tested, 73% active;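 active = mean inhibition above the mean of solvent-only control wells plus 3 SD, cut at about 4% in these data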;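 also: optical density read after an 18 h incubation at 37 °C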
bact viab count – counter-screen for AddAB inhibitors: inhibitors of bacterial viability. inhibition, % at 11.9 µM. 880 tested, 35% active. absorbance (AddAB counterscreen). shares compounds with AddAB inh; in the data active = inhibition above about 25%
RecBCD conf – growth loss of phage-infected V66 E. coli, RecBCD confirmation screen; E. coli V66 + T4 2- phage, growth OD; 890 tested, 45% active; shares compounds with phage Ecoli inh; inhibition, % at 11.9 µM;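 active = mean inhibition over triplicates exceeding the hit threshold derived in the original primary screen, cut at about 11% in these data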
Ecoli viability – inhibits E. coli viability, flagging RecBCD hits as nonselective | AID 651983 | shares compounds with phage Ecoli inh | inhibition, % at 11.9 µM | 890 tested, 29% active | absorbance (OD) growth; in the data active = inhibition above about 20%;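 also: E. coli strain V66 grown with compound alone and no phage infection; 0% = bacteria with DMSO vehicle only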
AddAB phage OD – growth loss of phage-infected AddAB E. coli, RecBCD counter-screen; shares compounds with phage Ecoli inh; E. coli expressing H. pylori AddAB + T4 phage, OD growth; gene 2 mutant T4, recBCD-deleted host; inhibition, % at 11.9 µM; 890 tested, 45% active; AID 651984;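 active = mean inhibition above the solvent-only control wells' mean plus 3 SD, cut at about 22% in these data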;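 also: higher means less bacterial growth from phage killing when AddAB is blocked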
Numbers without * were called inactive; nt = not tested or not shown; + = active, no number; ! = a repeat was not active.

SMILES | phage Ecoli inh | E coli growth-1 | E coli growth-2 | AddAB inh | Tat transport | AddAB conf | RecBCD counter | bact viab count | RecBCD conf | Ecoli viability | AddAB phage OD
NC(=NOC(=O)CCCOc1ccccc1)c1ccc(Br)cc1 | nt | 0.726 | nt | nt | nt | nt | nt | nt | nt | nt | nt
Cc1nc2ccc(N)cc2c(=O)n1Cc1ccc(Cl)cc1 | 4.1 | 0.694 | -0.7 | 1.9 | 14.8 | nt | nt | nt | nt | nt | nt
O=C(CNC(=O)c1ccccc1)N/N=C/c1ccc([N+](=O)[O-])o1 | 20.2* | nt | 22.7* | 27.5* | 0.0 | 97.7* | 10.4* | 28.6* | 15.0* | 13.3 | 82.1*
CCc1cn(C2CC(O)C(CO)O2)c(=O)[nH]c1=O (stereo unspecified) | 12.0* | 0.618 | 13.4* | 19.6* | 4.1 | 35.4* | 12.5* | 11.0 | 14.0* | 9.9 | 31.0*
O=c1ccsn1Cc1ccccc1 | 14.4* | 0.0445* | 8.7 | 75.4* | 22.4 | 101.7* | 29.1* | 25.6* | 7.8 | 9.6 | 77.3*
CC(=NNC(=S)NCc1ccccc1)c1ccc(C(C)(C)C)cc1 | nt | 0.741 | nt | nt | nt | nt | nt | nt | nt | nt | nt
CCn1cc(C(=O)NCCCN(C)C)c(=O)c2cc(F)c(N3CCN(C)CC3)cc21 | 93.3* | 0.0505* | 99.5* | 99.8* | 37.4 | 97.3* | 90.2* | 100.7* | 69.9* | 98.8* | 100.7*
Cn1c(=O)c2c(nc(NN=Cc3cccs3)n2Cc2ccccc2)n(C)c1=O | nt | 0.69 | nt | nt | nt | nt | nt | nt | nt | nt | nt
On1ccccc1=S | + | nt | 75.6* | + | 141.8* | + | + | 98.0* | + | 105.1* | +
O=C(O)c1ccccc1O | 4.1 | 0.702 | 0.5 | 2.8 | 11.4 | nt | nt | nt | nt | nt | nt
Nc1cccc([N+](=O)[O-])c1 | -1.5 | 0.648 | 3.0 | 2.5 | -8.6 | nt | nt | nt | nt | nt | nt
Cc1ccc2c(c1)C1C(CO2)C(c2ccccc2)[C@]2(C)C(=O)N(Cc3ccco3)CC(=O)N12 (stereo partly specified) | nt | 0.649 | nt | nt | nt | nt | nt | nt | nt | nt | nt
Cc1cc(C)c2c(N=NN3CCOCC3)[nH]nc2n1 | 11.6* | 0.674 | 17.0* | 76.9* | -5.4 | 70.7* | 4.2* | 33.5* | 5.7 | 6.1 | 32.2*
Cc1cc(C)c2c(NC(N)=S)n[nH]c2n1 | 3.1 | 0.723 | -0.9 | 0.7 | -2.2 | nt | nt | nt | nt | nt | nt
COc1ccc2cc(C(=O)C3CCCN(C(=O)c4snnc4C)C3)ccc2c1 (stereo unspecified) | -0.9 | 0.695 | -1.3 | -3.2 | 2.6 | nt | nt | nt | nt | nt | nt
O=C(O)C(CC(=O)c1ccc(Cl)cc1)=NNc1ccc([N+](=O)[O-])cc1[N+](=O)[O-] | nt | 0.61 | nt | nt | nt | nt | nt | nt | nt | nt | nt
N#CC(=NNc1ccc([N+](=O)[O-])cc1)C(=N)N1CCCCC1 | nt | 0.617 | nt | nt | nt | nt | nt | nt | nt | nt | nt
O=C(N/N=C\c1ccc([N+](=O)[O-])o1)c1cncc(Br)c1 | 3.4 | nt | 4.7 | 8.6 | -18.6 | nt | nt | nt | nt | nt | nt
O=C(NNC(=O)C1CCN(S(=O)(=O)c2ccccc2)CC1)c1ccccc1O | 6.0 | 0.711 | 2.9 | 4.2 | -4.2 | nt | nt | nt | nt | nt | nt
CCOC(=O)c1[nH]c2ccccc2c1NC(C)=O | 6.3 | 0.729 | -2.6 | -2.6 | -5.9 | nt | nt | nt | nt | nt | nt
CN1CCN(C(c2ccccc2)c2ccccc2)CC1 | 4.2 | 0.683 | -1.9 | 0.1 | -10.2 | nt | nt | nt | nt | nt | nt
CCC(C)N1CCC2(CC1)N=c1c(c3c4c5c(C)c(O)c3c(O)c1=NC(=O)C(C)=CC=C[C@H](C)[C@H](O)[C@@H](C)[C@@H](O)[C@@H](C)[C@H](OC(C)=O)[C@H](C)[C@@H](OC)C=CO[C@@](C)(O5)C4=O)N2 (stereo partly specified) | 105.0* | nt | 98.5* | 97.5* | 106.7* | 96.0* | 97.2* | 98.8* | 96.4* | 99.0* | 102.0*
Oc1ccc2ccccc2c1/C=N/Nc1nnc(-c2ncc[nH]2)c2ccccc12 | 16.7* | nt | 14.3* | 18.6* | 2.9 | 21.6* | 24.2* | 22.9 | 17.4* | 21.8* | 27.3*
Oc1ccc(N=Nc2ccc3c(c2)OCCO3)c2ncccc12 | 10.9* | 0.711 | 9.4 | 13.2* | -5.9 | 12.7* | 9.6* | 9.0 | 9.3 | 9.6 | 13.5
CCCCN(CCCC)C(=O)c1cn(CC)c2cc(N3CCN(C)CC3)c(F)cc2c1=O | 98.2* | 0.0485* | 101.5* | 102.1* | 71.2* | 104.0* | 102.1* | 103.2* | 100.0* | 101.2* | 100.1*
SMILES | phage Ecoli inh | E coli growth-1 | E coli growth-2 | AddAB inh | Tat transport | AddAB conf | RecBCD counter | bact viab count | RecBCD conf | Ecoli viability | AddAB phage OD
CCCc1nnc(NC(=O)c2cn(CC)c3cc(N4CCN(C)CC4)c(F)cc3c2=O)s1 | 43.4* | 0.07* | 97.2* | 98.6* | nt | 99.2* | 90.7* | 100.9* | 42.4* | 72.1* | 98.1*
Cc1ccc(NCCN(C)C)c2c(=O)c3cc(O)ccc3sc12 | 1.2 | nt | nt | nt | -8.8 | nt | nt | nt | nt | nt | nt
CCCCC(=O)NC(c1ccco1)c1cc(Cl)c2cccnc2c1O (stereo unspecified) | 20.6* | 0.707 | 24.1* | 16.4* | 2.0 | 17.7* | 17.6* | 15.1 | 10.3 | 12.4 | 15.2
CCCNC(=O)c1ccc2c(=O)c(O)c(-c3cccc(Br)c3)[nH]c2c1 | 19.9* | 0.662 | 13.0* | 15.3* | 13.1 | 14.4* | 12.8* | 14.7 | 12.3* | 12.7 | 16.3
Cc1ccc(NCC(=O)N/N=C\c2ccc([N+](=O)[O-])o2)cc1 | 6.5 | nt | 4.3 | 8.4 | -5.6 | nt | nt | nt | nt | nt | nt
COC1C=COC2(C)Oc3c(C)c(O)c4c(O)c(c(CN5CCN(C)CC5)c(O)c4c3C2=O)NC(=O)C(C)=CC=CC(C)C(O)C(C)C(O)C(C)C(OC(C)=O)C1C (stereo unspecified) | 0.9 | nt | nt | nt | 8.2 | nt | nt | nt | nt | nt | nt
Oc1c(C(c2ccc(Cl)cc2)N2CCCC2)cc(Cl)c2cccnc12 (stereo unspecified) | 19.5* | 0.589 | 23.5* | 17.4* | -2.8 | 2.7 | 8.4* | 1.1 | 7.0 | 8.2 | 6.8
CCc1[nH]nc(C(=O)NN=Cc2ccncc2)c1C | nt | 0.697 | nt | nt | nt | nt | nt | nt | nt | nt | nt
CC(=NNC(=O)Cc1cccn1C)c1ccc([N+](=O)[O-])cc1 | nt | 0.627 | nt | nt | nt | nt | nt | nt | nt | nt | nt
O=C(Oc1c(CN2CCOCC2)cc(Cl)c2cccnc12)c1ccccc1 | 2.7 | 0.676 | -2.2 | -3.2 | 15.9 | nt | nt | nt | nt | nt | nt
O=c1cc2oc3cc(O)c(O)cc3c(-c3ccccc3[N+](=O)[O-])c-2cc1O | 11.2* | 0.784 | 12.5* | 12.6* | -0.3 | 9.5 | 11.6* | 3.6 | 7.3 | 7.6 | 8.9
NC(=NCCCCCCN=C(N)/N=C(\N)Nc1ccc(Cl)cc1)/N=C(\N)Nc1ccc(Cl)cc1 | 105.7*! | nt | 104.7* | 103.0* | 155.8*! | 100.0* | 100.6* | 99.6* | 103.9* | 104.6* | 104.0*
